# Reference: PubChem BioAssay AID1259421 (Broad Institute, 2018)
# Where “and” joins values, the source holds several entries; their conditions need not be identical. Equal entries are not always repeated. In all, about 6,400 compounds went through this assay and about 610 (9.5%) were called active. The sample holds actives, similar compounds and a random draw of the others, so the mix is not that of the screen. Rule as the data show it: active = activity change below about -70%; inconclusive = no clear call, values can overlap the other calls; inactive = above that. Some compounds were tested as several samples or in several runs, with calls that do not always agree.
# Assay: Toxoplasma gondii ME49Luc growth in HeLa cells, luciferase, no IFN-y, primary screen (AID 1259421)
# Conditions: T. gondii ME49Luc in HeLa, 72 h, stronger effect = lower value, concentration not given here
row,Compound,"activity change, negative = inhibition"
1,CCCc1c(OCCCCc2nn[nH]n2)ccc(C(C)=O)c1O,3.01% (inactive)
2,O=C(O)c1ccc(NC2OC(CO)C(O)C(O)C2O)cc1 (stereo not drawn),4.39% (inactive)
3,N[C@@H](C(=O)O)[C@@H](OCc1ccccc1)C(=O)O (racemic),8.74% (inactive)
4,O=c1c2ccccc2nc2n1CCc1c-2[nH]c2ccccc12,249% (inactive)
5,Nc1c(S(=O)(=O)O)cc(Nc2cccc3ccccc23)c2c1C(=O)c1ccccc1C2=O,5.63% (inactive)
6,Oc1c(Cl)cc(Cl)c(Cl)c1Cc1c(O)c(Cl)cc(Cl)c1Cl,-88.2% (active) and -95.3% (active)
7,CNCCn1c(=O)c2cc(OC)c(OC)cc2c2cnc3cc4c(cc3c21)OCO4,-94.2% (active)
8,COc1ccc2c(OCc3nnc4ccc(-c5ccccc5)nn34)ccnc2c1,4.78% (inactive)
9,Clc1ccc(CCC(Cn2ccnc2)Sc2c(Cl)cccc2Cl)cc1 (stereo not drawn),-83.9% (active) and -87.7% (active)
10,CCCCCCCCNC[C@@H](O)[C@H](O)[C@@H](O)[C@@H](O)CO,17.8% (inactive)
11,CN=C(NC#N)Nc1ccc(C2=NNC(=O)CC2C)cc1 (stereo not drawn),27% (inactive) and 4.42% (inactive)
12,Fc1cccc(/C=N/N=C/c2cccc(F)c2)c1,8.5% (inactive) and 8.55% (inactive)
13,O=C(N[C@@H]1CC[C@@H](c2cccc(F)c2F)CN(CC(F)(F)F)C1=O)N1CCC(n2c(=O)[nH]c3ncccc32)CC1,5.74% (inactive)
14,COc1cc(Nc2c(C#N)cnc3cc(OCCCN4CCN(C)CC4)c(OC)cc23)c(Cl)cc1Cl,-79.2% (active) and -77.5% (active)
15,Cc1ccc([N+](=O)[O-])cc1S(=O)(=O)N(C)C,16.2% (inactive) and 6.9% (inactive)
16,COc1ccc(-c2cnc3c(-c4cccc5ncccc45)cnn3c2)cc1,2.75% (inactive)
17,CCCCC#Cc1nc(NC)c2ncn(C3OC(CO)C(O)C3O)c2n1 (stereo not drawn),-3.28% (inactive)
18,COc1ccccc1N1CCN(CCCCNC(=O)c2ccc(-c3ccc(C(C)=O)cc3)cc2)CC1,7.26% (inactive)
19,CCC(=O)OCC(=O)[C@@]1(OC(=O)CC)[C@@H](C)C[C@H]2[C@@H]3CCC4=CC(=O)C=C[C@]4(C)[C@@]3(F)[C@@H](O)C[C@@]21C,-3.54% (inactive)
20,O=C(O)C1=CC(O)C(O)[C@H](O)C1 (stereo partly drawn),-17.2% (inactive)
21,O=C(O)c1ccc(-n2nc(-c3ccccc3O)nc2-c2ccccc2O)cc1,-30% (inactive)
22,CC(=O)Oc1cc2c(c(C)c1OC(C)=O)CC=C1[C@@]2(C)CC[C@@]2(C)C3C[C@](C)(C(=O)O)CC[C@]3(C)CC[C@]12C (stereo partly drawn),-93.4% (active)
23,CCCCCCCC/C=C/CCCCCCCC(=O)NCCO,-10.5% (inactive)

row,Compound,"activity change, negative = inhibition"
1,OCc1c[nH]c2ccccc12,2.87% (inactive) and 57.8% (inactive)
2,CC(=O)N1CCN(CCOc2ccc(C3CCN(C4=Nn5c(nnc5C(F)(F)F)CC4)CC3)cc2)CC1,7.85% (inactive)
3,CC(C)(C)c1ccc(C(O)CCCN2CCC(C(O)(c3ccccc3)c3ccccc3)CC2)cc1 (stereo not drawn),-86.1% (active) and 8% (inactive)
4,C1=C/COCc2cc(ccc2OCCN2CCCC2)Nc2nccc(n2)-c2cccc(c2)COC/1,-80.3% (active)
5,O=c1[nH]c2ccccc2c(=O)n1CCCN1CCN(c2ccccc2)CC1,11.8% (inactive)
6,C[C@H](NC(=O)Cc1cc(F)cc(F)c1)C(=O)N[C@@H]1C(=O)N(C)c2ccccc2-c2ccccc21,-81.4% (active)
7,O=C(/C=C/c1cccc(S(=O)(=O)Nc2ccccc2)c1)NO,-80.9% (active)
8,O=C(NCc1cccc(O)c1)Nc1nc(-c2ccncc2)cs1,-70.8% (active)
9,CCOc1nc2cccc(C(=O)OC(C)OC(=O)OC3CCCCC3)c2n1Cc1ccc(-c2ccccc2-c2nn[nH]n2)cc1 (stereo not drawn),26.2% (inactive) and -2.58% (inactive)
10,O=C(O)c1cc(=O)c2ccccc2[nH]1,7.07% (inactive)
11,COc1ccc([C@@H]2CC(=O)c3c(O)cc(O[C@@H]4O[C@H](CO[C@H]5O[C@@H](C)[C@H](O)[C@@H](O)[C@H]5O)[C@@H](O)[C@H](O)[C@H]4O)cc3O2)cc1O,5.14% (inactive)
12,Cc1ccc(S(=O)(=O)c2ccc([N+](=O)[O-])o2)cc1,10.8% (inactive)
13,COc1ccc(CCNCC(O)COc2cccc(C)c2)cc1OC (stereo not drawn),9.54% (inactive)
14,CC(C)COC(=O)c1ccc(N)cc1,47.4% (inactive)
15,C=C(C)[C@@H]1CC[C@]2(CO)CC[C@]3(C)[C@H](CC[C@@H]4[C@@]5(C)CC[C@H](O)C(C)(C)[C@@H]5CC[C@]43C)[C@@H]12,19.1% (inactive)
16,COc1cc2c(Nc3ccc(NC(=O)c4ccccc4)cc3)ncnc2cc1OCCCN1CCOCC1,-50.7% (inactive) and -23.3% (inactive)
17,Nc1nc(-c2ccc(Cl)c(Cl)c2)c(-c2ccncc2)s1,-9.5% (inactive)
18,Nc1ncnc2c1ncn2C1O[C@H](COP(=O)(O)O)[C@@H](O)[C@H]1O (stereo partly drawn),13.1% (inactive)
19,CS(=O)(=O)Nc1c(O)ccc2c1CCCC2C1=NCCN1 (stereo not drawn),15.3% (inactive) and 0.146% (inactive)
20,O=C1N[C@@H]2[C@@H](O)[C@@H](O)[C@H](O)[C@@H](CO)N2C1=O,11.7% (inactive)
21,CCc1nc(C)ccc1O,-11.9% (inactive)
22,CC(C)N=C(N)/N=C(\N)Nc1ccc(Cl)cc1,13.8% (inactive) and 11.1% (inactive)
23,N[C@@]1(C(=O)O)CS(=O)(=O)[C@H]2[C@H](C(=O)O)[C@H]21,8.77% (inactive)

row,Compound,"activity change, negative = inhibition"
1,CC1(COc2ccc(CC3SC(=O)NC3=O)cc2)CCCCC1 (stereo not drawn),54.6% (inactive) and 38.2% (inactive)
2,O=C(NO)c1cnc(N2CCN(S(=O)(=O)c3ccc4ccccc4c3)CC2)nc1,-82.9% (active)
3,COCCCOc1ccnc(CS(=O)c2nc3ccccc3[nH]2)c1C (stereo not drawn),106% (inactive) and 41.3% (inactive)
4,Nc1ncnc2c1ncn2CCOCP(=O)(O)O,5.36% (inactive)
5,O=c1[nH]c(=O)n([C@H]2CCCO2)cc1F,-87.1% (active) and -73.6% (active)
6,COc1cccc2cc(-c3nc(C4CCC(C(=O)O)CC4)n4ncnc(N)c34)[nH]c12 (stereo not drawn),-19.8% (inactive)
7,NC1(C(=O)O)CC1,13.6% (inactive)
8,CC(C)CC1C(=O)N2CCCC2C2(O)OC(NC(=O)C3C=C4c5cccc6[nH]c(Br)c(c56)CC4N(C)C3)(C(C)C)C(=O)N12 (stereo not drawn),18.4% (inactive)
9,CNC(=O)[C@H](Cc1ccccc1)NC(=O)[C@H](CC(C)C)[C@H](CSc1cccs1)C(=O)NO,-1.31% (inactive) and 10.6% (inactive)
10,CC(C)[C@H]1C(=O)N[C@@H](CCCN=C(N)N)C(=O)NCC(=O)N[C@@H](CC(=O)O)C(=O)N[C@H](Cc2ccccc2)C(=O)N1C,33.3% (inactive)
11,CN(C)N(C)C(=O)[C@@]1(Cc2ccccc2)CCCN(C(=O)[C@@H](Cc2c[nH]c3ccccc23)NC(=O)C(C)(C)N)C1,17.2% (inactive)
12,CS(=O)(=O)N1CCN(Cc2cc3nc(-c4cccc5[nH]ncc45)nc(N4CCOCC4)c3s2)CC1,-19.3% (inactive)
13,CCN(CC)CCNC(=O)c1c(C)[nH]c(/C=C2\C(=O)Nc3ccc(F)cc32)c1C,-75.8% (active)
14,C=CC(C)(O)CC[C@@H]1[C@@]2(C)CCCC(C)(C)C2CC[C@@]1(C)O (stereo partly drawn),13.1% (inactive)
15,COc1c2ccoc2nc2c(OC)c(OCC(O)C(C)(C)O)ccc12 (stereo not drawn),7.33% (inactive)
16,CCc1c2c(nc3ccc(O)cc13)-c1cc3c(c(=O)n1C2)COC(=O)[C@]3(O)CC,-93.3% (active)
17,N[C@@H](C(=O)O)C1=CCC=CC1,-2.48% (inactive)
18,CC1=CC(=O)c2ccccc2C1=O,2.88% (inactive) and 20.5% (inactive)
19,Cc1ccc(-n2[nH]c(C)c(N=Nc3cccc(-c4cccc(C(=O)O)c4)c3O)c2=O)cc1C,-77.8% (active)
20,CO/N=C(\C(=O)N[C@@H]1C(=O)N2C(C(=O)OCOC(=O)C(C)(C)C)=C(C)CS[C@H]12)c1csc(N)n1,21.8% (inactive)
21,COc1cc2ncnc(Nc3ccc(Cl)cc3F)c2cc1OC,-68.4% (inactive) and -67% (inactive)
22,CN1CC[C@@H](NC(=O)Nc2ccc(C#N)cc2)C[C@@H]1c1nc2ccccc2[nH]1,7.93% (inactive)
